In all, about 1,300 compounds went through this assay and about 330 (25%) were called active. No rule for the calls is given here. Only a sample is shown. Entries with a potency or affinity are not part of this list.

This assay in a line: growth inhibition of MALME3 cells – cell-based, CellTiter-Glo, cherry-picked, orthogonal assay for MITF inhibitor project, dose response (AID 493191). As to conditions: MALME3 melanoma viability, CellTiter-Glo luminescence, 24 h; series mostly up to 35 µM. On the technique in general: Cellular ATP, detected with luciferase, serves as a proxy for viable cell number.
As to `CCNc1nc(N)c(C(=O)c2ccc(Cl)s2)s1`, the compound was called inactive.

As to `CSc1nc(N)n2nc(-c3ccc(Cl)cc3)cc2n1`, the compound was called inactive. For `CC(C)CC(=O)/C=C/n1c(=S)oc2ccccc21` the value was “inactive”. The same measure for `O=C(CC(=O)c1ccccc1)Nc1ccccn1`: “inactive”; for `CN(c1cccc(NC(=O)COc2ccc(Cl)cc2Cl)c1)S(C)(=O)=O`: “inactive”. The same measure for `CC(=O)Nc1cccc2c1Cc1ccccc1-2`: “inactive”. With `CC(=O)Nc1ccc(S(=O)(=O)N2CCn3cccc3C2C)cc1` (stereo not drawn), the call was inactive. The same measure for `c1ccc(-c2cn3nc4c(nc3n2)CCCC4)cc1`: “inactive”; for `O=S1(=O)CCC(NC(=S)SCc2ccccc2Br)C1` (stereo not drawn): “inactive”. `COc1cccc(-c2nnc3sc(-c4cccs4)nn23)c1`: the outcome was inactive. Consider `COCC(C)Nc1ncnc2c1cnn2-c1ccc(Cl)cc1` (stereo not drawn), for which the result was inactive.

As to `Nc1ccccc1SC1CC(=O)N(c2ccc3c(c2)OCCO3)C1=O` (stereo not drawn), the compound was classed as inactive. For `Cc1ccc2nc(NC(=O)c3ccc(Br)o3)sc2c1` the value was “inactive”; for `COC(=O)CSC1=C(C#N)C(=O)NC(c2ccccc2)S1` (stereo not drawn), “inactive”. Take `Cc1ccc(OCCNCc2ccccc2)c(C)c1`: the result was inactive. For `CC(C)(C)c1ccc(OCCn2ccccc2=O)cc1` the value was “inactive”; for `Cc1ccc2nc3cc([N+](=O)[O-])cc([N+](=O)[O-])c3cc2c1`, “inactive”; for `NC(=O)c1cc([N+](=O)[O-])ccc1NCc1ccc(N)cc1`, “inactive”. For `CC(=O)N/C(N)=N/c1nc2cc(C)ccc2o1` the value was “inactive”; for `CCn1nccc1C(=O)Nc1ccc(C)c(C)c1`, “inactive”.

Regarding `Cc1ccc(NC(=O)c2cnc3ccccc3n2)cc1C`, the result was inactive. Regarding `CC(C)=CCc1c(O)ccc2c1OC(c1ccc(O)c(O)c1)CC2=O` (stereo not drawn), the call was inactive. For the compound `Cc1c(OCC(=O)NC2CC(C)(C)NC(C)(C)C2)ccc2c1oc(=O)c1ccccc12`, the result was inactive. For `COc1cc(SC)ccc1C(=O)NCCOc1ccccc1Cl` the value was “inactive”.

Turning to `CC1CCN(CC2C(=O)O[C@@H]3C[C@@]4(C)CCC[C@H](C)C4=C[C@H]23)CC(C)(C)C1` (stereo partly drawn), the outcome was inactive. For the compound `CCOc1ccccc1NC(=O)C(=O)N/N=C/c1cc(Br)ccc1O`, the outcome was inactive.

For `COc1ccc(C(=O)N/N=C/c2cc(Br)ccc2O)cc1OC`, the compound was called inactive. As to `COc1ccc(CCn2c(=S)[nH]c3cc(C(=O)NCc4ccco4)ccc3c2=O)cc1OC`, the compound was classed as inactive.

These data come from PubChem BioAssay AID493191 (Broad Institute, 2011).
